# Data from the supplement of paper PMC8728848.
# Shown is part of a subset that was picked to be rich in the strongest signals.
# B1: GS13686A-pdi-553-26-553 (Parabacteroides distasonis) (protein)
# chain: NENPDKPTDDVNYNMNEPRLASTLRGGLIIEGNVEQRLKPLQIDFYSQMTVDGGGWGTKNYIQDDEWNNLVWEEYLKQIASINIVIRSLTEKDKDAYANTIAFARIWRVYVHTLAADKFGPMPFPAYEIVEANPPYKSLKDIYDEYFRELDAAINGFNDSAQPIFSDAGIDLIYKNDVSKWKRFANSLRLRLAVRLTEVDQEKCIAEANAAISSPAGLISDKADNAYMPPKADGSWGQDYNYTMFQITWSGPICMSKSVEKLVTNIGGVAWPQGVVNQTSGVAVSSVHPEKVDPRAPKIFQPGIENGDWKGLVYGPKAEEANTGIYQSKQCAELGFIIKDGYPYKSRPYDLFLSEEVHFLKAELYARGFIAGDAKSEYEAGVRASFATWGVTSEVDDYLTSTEKNEAGTSARYDDQQGAGNTALEKIITQKYIAGIPDLAQEGWNDKRRLNLPRLDVAVYRDQAVYNNNDKDILKSANFIKRMRYPTKESLINATEYEKGKSMLGGKGDIVSTPLWWDKNSNYCTSSK
# Tests used:
# Assay in all cases: glycan array binding signal (z-score within array); higher = stronger binding
# Conditions in all cases: glycan notation: IUPAC condensed, linker removed
# [1] = target: Gal(b1-4)GlcNAc(b1-6)[Gal(b1-4)GlcNAc(b1-3)]GalNAc
# Method in brief: (§1)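 Glycan array data were curated from 3228 arrays in the Consortium for Functional Glycomics database and kept only where the protein sequence was available. Glycan names were converted to IUPAC-condensed notation, and columns mapping to the same glycan were averaged. The binding signal is a within-array Z-score, averaged across arrays of the same protein sequence at different concentrations or buffers and across linkers. Negative Z-scores can be read as non-binding.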
# [2] = target: Gal3S(b1-4)[Fuc(a1-3)]Glc6S
# Method in brief: as §1
# [3] = target: Gal6S(b1-3)GlcNAc
# Method in brief: as §1
# [4] = target: Gal6S(b1-4)GlcNAc6S
# Method in brief: as §1
# [5] = target: GalNAc(b1-4)Gal(b1-4)Glc
# Method in brief: as §1
# [6] = target: GalNAc(b1-4)GlcNAc(b1-3)GalNAc(b1-4)GlcNAc
# Method in brief: as §1
# [7] = target: GlcNAc(b1-2)[GlcNAc(b1-4)]Man(a1-3)[GlcNAc(b1-4)][GlcNAc(b1-2)[GlcNAc(b1-6)]Man(a1-6)]Man(b1-4)GlcNAc(b1-4)GlcNAc
# Method in brief: as §1
# [8] = target: GlcNAc(b1-4)GlcNAc
# Method in brief: as §1
# [9] = target: GlcNAc(b1-6)Gal(b1-4)GlcNAc
# Method in brief: as §1
# [10] = target: Man(a1-2)Man(a1-2)Man(a1-6)[Man(a1-3)]Man
# Method in brief: as §1
# [11] = target: Man(a1-2)Man(a1-3)Man
# Method in brief: as §1
# [12] = target: Man(a1-6)Man
# Method in brief: as §1
# [13] = target: MurNAc(b1-4)GlcNAc
# Method in brief: as §1
# [14] = target: Neu5Ac(a2-3)Gal(b1-3)GalNAc(b1-4)[Neu5Ac(a2-3)]Gal(b1-4)Glc
# Method in brief: as §1
# [15] = target: Neu5Ac(a2-3)Gal(b1-3)GlcNAc(b1-2)Man(a1-3)[Neu5Ac(a2-3)Gal(b1-3)GlcNAc(b1-2)Man(a1-6)]Man(b1-4)GlcNAc(b1-4)GlcNAc
# Method in brief: as §1
# [16] = target: Neu5Ac(a2-3)Gal(b1-3)GlcNAc(b1-3)Gal(b1-4)GlcNAc
# Method in brief: as §1
# [17] = target: Neu5Ac(a2-3)Gal(b1-3)GlcNAc(b1-6)GalNAc
# Method in brief: as §1
# [18] = target: Neu5Ac(a2-3)Gal(b1-3)[Fuc(a1-4)]GlcNAc(b1-3)Gal(b1-3)[Fuc(a1-4)]GlcNAc
# Method in brief: as §1
# [19] = target: Neu5Ac(a2-3)Gal(b1-3)[Neu5Ac(a2-6)]GlcNAc(b1-3)[Fuc(a1-3)[Gal(b1-4)]GlcNAc(b1-6)]Gal(b1-4)Glc
# Method in brief: as §1
# [20] = target: Neu5Ac(a2-3)Gal(b1-4)GlcNAc(b1-2)Man(a1-3)[Neu5Ac(a2-6)Gal(b1-4)GlcNAc(b1-2)Man(a1-6)]Man(b1-4)GlcNAc(b1-4)GlcNAc
# Method in brief: as §1
# [21] = target: Neu5Ac(a2-3)Gal(b1-4)GlcNAc(b1-2)[Neu5Ac(a2-3)Gal(b1-4)GlcNAc(b1-4)]Man(a1-3)[GlcNAc(b1-4)][Neu5Ac(a2-3)Gal(b1-4)GlcNAc(b1-2)[Neu5Ac(a2-3)Gal(b1-4)GlcNAc(b1-6)]Man(a1-6)]Man(b1-4)GlcNAc(b1-4)GlcNAc
# Method in brief: as §1
# [22] = target: Neu5Ac(a2-3)Gal(b1-4)GlcNAc(b1-3)Gal(b1-3)GlcNAc
# Method in brief: as §1
# [23] = target: Neu5Ac(a2-6)Gal
# Method in brief: as §1
# [24] = target: Neu5Ac(a2-6)Gal(b1-3)GlcNAc(b1-3)[Gal(b1-4)GlcNAc(b1-6)]Gal(b1-4)Glc
# Method in brief: as §1
# [25] = target: Neu5Ac(a2-6)Gal(b1-4)GlcNAc(b1-2)Man(a1-3)[Man(a1-6)]Man(b1-4)GlcNAc(b1-4)GlcNAc
# Method in brief: as §1
# [26] = target: Neu5Ac(a2-6)Gal(b1-4)GlcNAc(b1-2)Man(a1-3)[Neu5Ac(a2-6)Gal(b1-4)GlcNAc(b1-2)Man(a1-6)]Man(b1-4)GlcNAc(b1-4)[Fuc(a1-6)]GlcNAc
# Method in brief: as §1
# [27] = target: Neu5Ac(a2-6)Gal(b1-4)GlcNAc(b1-2)Man(a1-6)[Gal(b1-4)GlcNAc(b1-2)Man(a1-3)]Man(b1-4)GlcNAc(b1-4)GlcNAc
# Method in brief: as §1
# [28] = target: Neu5Gc(a2-3)Gal(b1-4)[Fuc(a1-3)]GlcNAc
# Method in brief: as §1
# [29] = target: Neu5Gc(a2-8)Neu5Gc(a2-3)Gal(b1-4)GlcNAc(b1-3)Gal(b1-4)GlcNAc
# Method in brief: as §1
binder,measurement,setting,value
B1,glycan array binding signal (z-score),[1],-0.002
same,glycan array binding signal (z-score),[2],0.425
same,glycan array binding signal (z-score),[3],22.6
same,glycan array binding signal (z-score),[4],-0.176
same,glycan array binding signal (z-score),[5],0.208
same,glycan array binding signal (z-score),[6],0.492
same,glycan array binding signal (z-score),[7],-0.24
same,glycan array binding signal (z-score),[8],-0.294
same,glycan array binding signal (z-score),[9],-0.023
same,glycan array binding signal (z-score),[10],-0.073
same,glycan array binding signal (z-score),[11],-0.226
same,glycan array binding signal (z-score),[12],0.458
same,glycan array binding signal (z-score),[13],-0.226
same,glycan array binding signal (z-score),[14],-0.071
same,glycan array binding signal (z-score),[15],-0.099
same,glycan array binding signal (z-score),[16],-0.307
same,glycan array binding signal (z-score),[17],3.88
same,glycan array binding signal (z-score),[18],-0.153
same,glycan array binding signal (z-score),[19],-0.086
same,glycan array binding signal (z-score),[20],1.01
same,glycan array binding signal (z-score),[21],0.051
same,glycan array binding signal (z-score),[22],-0.389
same,glycan array binding signal (z-score),[23],-0.025
same,glycan array binding signal (z-score),[24],2
same,glycan array binding signal (z-score),[25],0.341
same,glycan array binding signal (z-score),[26],0.391
same,glycan array binding signal (z-score),[27],0.126
same,glycan array binding signal (z-score),[28],0.009
same,glycan array binding signal (z-score),[29],-0.323
